# Screening data: PubChem BioAssay, National Center for Advancing Translational Sciences (NCATS)
# GAA glycogen – GAA glycogen-cleavage inhibition or activation. P10253. recombinant GAA, glycogen substrate, Amplex Red glucose oxidase fluorescence. Potency, µM (highest dose often 76.4 µM), usual class: inhibitors. 300,000 compounds, 0.38% hits. AID 2100;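 note: the screen sought inhibitors and activators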
#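 Recombinant human alpha-glucosidase (4 nM final) hydrolysed bovine liver glycogen (30 ug) for 40 min at 37 C in pH 5.0 citrate/phosphate with 0.01% Tween-20. Released glucose detected by glucose oxidase/Amplex Red, Ex 573/Em 610 nm. Compounds up to 77 uM; AC50 from Hill fits.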
# GLA inh pH 4.5 – blocks human alpha-galactosidase A at pH 4.5; purified enzyme, 4-MU-alpha-Gal fluorescence, pH 4.5; activity change, negative = inhibition, % at 105 µM; 230,000 tested, under 10 active
# aGal spleen mod – inhibitors or activators of human alpha-galactosidase in spleen homogenate | P06280 | human spleen homogenate, 4MU-alpha-Gal fluorescence, 40 min | Potency, µM (series often up to 80 µM), most hits filed as inhibitors | 240,000 compounds, 0.008% hits
# Target sequence (P06280 32-429 limits assumed): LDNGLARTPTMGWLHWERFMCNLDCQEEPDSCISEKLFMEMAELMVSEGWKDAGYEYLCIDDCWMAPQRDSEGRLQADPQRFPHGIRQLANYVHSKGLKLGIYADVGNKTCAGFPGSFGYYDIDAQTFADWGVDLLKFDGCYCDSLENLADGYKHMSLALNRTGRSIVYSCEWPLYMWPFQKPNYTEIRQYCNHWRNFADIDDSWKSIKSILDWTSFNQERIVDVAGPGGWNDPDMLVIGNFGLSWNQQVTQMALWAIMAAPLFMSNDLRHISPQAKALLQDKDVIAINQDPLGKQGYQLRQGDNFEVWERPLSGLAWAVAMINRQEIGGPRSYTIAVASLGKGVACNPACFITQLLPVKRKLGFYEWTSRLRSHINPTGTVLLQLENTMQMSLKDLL
#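 Spleen homogenate 1 ug + cpd (titration) + 4-MU-alpha-D-galactopyranoside 1 mM; 37C 40 min; 50 mM citrate/phosphate pH 5.0, 0.01% Tween-20; stop pH 10; fluorescence 365/440; AC50 via Hill.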
# N370S GC – N370S glucocerebrosidase modulation, Gaucher chaperone candidate. 330,000 compounds, 0.092% hits. Potency, µM (titrated, usually from 59.4 µM), actives largely listed as inhibitors. AID 2101. P04062. N370S GC spleen homogenate, 4MU-glucoside fluorescence
# GAA inhib – inhibitors of human lysosomal alpha-glucosidase; P10253; AID 1466; Potency, µM (doses to about 76.9 µM), actives largely listed as inhibitors; 200,000 compounds, 0.005% hits; purified human GAA, 4-MU-alpha-glucoside fluorescence
#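 Compounds are titrated up to 77 uM against 4 nM human enzyme. Substrate 4-methylumbelliferyl-alpha-D-pyranoside (400 uM) reacts 20 min at room temperature in pH 5.0 buffer; liberated 4-methylumbelliferone is read at 440 nm.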
# GAA spleen mod – inhibits or activates alpha-glucosidase in human spleen homogenate. P10253. human spleen homogenate, 4-MU-alpha-glucoside fluorescence. Potency, µM (doses to about 79.9 µM), actives largely listed as inhibitors. 240,000 compounds, 0.006% hits. AID 2112
#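 Compounds were titrated against alpha-glucosidase in spleen homogenate at pH 5.0, with 1 mM 4-methylumbelliferyl substrate for 40 min at 37 C. Reactions were quenched with pH 10 NaOH/glycine and fluorescence measured.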
# Hits are given with their value; 0 = inactive; ? = inconclusive; - = not tested or not shown; [ ] = remark or other dose. The list is not random: actives were taken first. Their share in the collection is about 0.43%. Calls come from the whole dose curve; as a rule, active = well fitted curve in the direction sought with a large enough effect; inconclusive = small, poorly fitted or top-dose-only effect, or another doubt; inactive = no such curve, though single readings can be large; an effect the other way counts as inactive or inconclusive.
SMILES,GAA glycogen,GLA inh pH 4.5,aGal spleen mod,N370S GC,GAA inhib,GAA spleen mod
O=C1CC(Nc2ccc(N3CCOCC3)cc2)C(=O)N1c1cccc(C(F)(F)F)c1 (centres undefined),24.9µM,0,0,0,0,0
COc1ccc2ccccc2c1/C=N/Nc1cccc(C(=O)O)c1,?,-,-,0,-,-
COC(=O)C(N)Cc1ccc(O)c(O)c1 (centres undefined),3.1µM,0,0,0,0,0
Cc1sc2nc(CN3CCN(c4ccc(O)cc4)CC3)[nH]c(=O)c2c1C,16µM,0,0,0,-,0
C=CCn1c2ccccc2c2nnc(SCC(=O)NC(C(=O)OC)C(C)C)nc21 (centres undefined),0,0,40µM,0,0,0
Cc1[nH]c2ccccc2c1C(=O)CSc1nc2ccccc2c(=O)n1CCCN1CCOCC1,0,0,0,10µM,0,0
COc1ccccc1N1CCN(/N=C/c2cccc(O)c2)CC1,9.9µM,0,0,0,0,0
Cc1ccc(S(=O)(=O)n2c3ccccc3c3nnc(C(=O)c4ccccc4)nc32)cc1,-,-,0[17.5 µM],0[12.8 µM],-,0[17.4 µM]
O=c1cc(-c2ccccc2)oc2cc(O)c(O)c(O)c12,-,0,0,?,-,0
Cc1ccc(C)c(Cn2c(=O)n(Cc3ccco3)c(=O)c3oc4ccccc4c32)c1,0,-,-,-,-,-
c1cncc(CNc2ccc3c(c2)OCO3)c1,18µM,0,0,-,0,0
NNC(=O)c1nc(-c2ccccc2)n2c1CCCCC2,17.6µM,0,0,0,0,0
C[C@H](Cc1ccc(O)c(O)c1)[C@@H](C)Cc1ccc(O)c(O)c1,-,0,11.2µM,0,-,0
Cc1cc(I)ccc1Nc1c(C(=O)NOCC2CC2)cc(F)c(F)c1F,-,-,0,0,-,0
Cc1ccc(-c2nnc(Nc3ccc(O)cc3)c3ccccc23)cc1S(=O)(=O)NCC1CCCO1 (centres undefined),16µM,-,-,-,-,-
COc1cc2oc(-c3ccc(O)cc3)cc(=O)c2c(OC)c1O,0,0,0,?,0[15.4 µM],0
CC1=NNC(=O)C1C(c1cccc(O)c1)C(C#N)C#N (centres undefined),0,0,0,0,-,0
O=C(NNc1nc2cc3c(cc2s1)OCO3)c1ccc(F)cc1,28µM,0,0,0,0,0
O=C(COc1cccc(C(F)(F)F)c1)N1CCN(c2ccc(O)cc2)CC1,2µM,?,0,0,0,0
CNC(=S)Nc1ccc(Nc2ccccc2)cc1,25µM,0,0,0,0,0
Cc1ccc(S(=O)(=O)OCCc2ccccc2)cc1,-,0,0,0,-,0
CO[C@@H]1COC(=O)CCC[C@@H](C)[C@H](OC)COC(=O)CCC[C@H]1C,-,-,0[17.5 µM],0[12.8 µM],-,0[17.4 µM]
O=Cc1c(NCc2ccco2)nc2ccccn2c1=O,0,0,0,0,0,0
O=C1NC(=O)/C(=C\c2ccc(O)cc2O)S1,2.82µM,0,0,0,?,0
O=C(N/N=C/c1ccncc1)c1nc(-c2ccccc2)n2c1CCCCC2,0,0,0,0,0,0
SMILES,GAA glycogen,GLA inh pH 4.5,aGal spleen mod,N370S GC,GAA inhib,GAA spleen mod
Nc1ccc(NC(=O)NC2CCCCC2)cc1,18µM,0,0,0,0,0
Cc1cccc(C(=O)Nc2cccc(C(=O)N3CCOCC3)c2)c1,0,0,0,-,0,0
O=C1CC(N2CCCCCC2)C(=O)N1c1ccc2c(c1)OCO2 (centres undefined),0,0,0,0,0,0
Cc1ccc(NC(=S)NNc2ccc([N+](=O)[O-])cc2S(=O)(=O)Nc2ccccc2C(=O)O)cc1C,22µM,0,0,0,0,0
O=c1oc2ccccc2c(Nc2ccc(O)cc2)c1[N+](=O)[O-],3.5µM,0,0,-,0,0
COc1ccc2nc(C)cc(SCC(=O)N/N=C/c3cccc4ccccc34)c2c1,0,0,0,0,?,0
O=[N+]([O-])c1cc(C(F)(F)F)ccc1NCCc1c[nH]c2ccc(O)cc12,9.9µM,0,0,0,0,0
CC(C)=CCc1c(O)ccc2c1OC(c1ccc(O)c(O)c1)CC2=O (centres undefined),?,0,0,0,-,0
Oc1ccc(Nc2nnc(-c3ccc(O)cc3)c3ccccc23)cc1,16µM,0,0,?,0,0
COc1ccccc1N1CCN(C(=O)c2cc3c(=O)oc4ccc(C)cc4c3s2)CC1,0,-,-,-,-,-
COC(=O)C(C)CCCC(C)CCCC(C)CCCC(C)C (centres undefined),-,-,0,0,-,0
Cc1ccc(-n2cc3c(c2-c2ccccc2Br)c(=O)n(C)c(=O)n3C)cc1N,0,-,-,-,-,-
CC(C)C[C@@H](C=O)NC(=O)[C@H](CC(C)C)NC(=O)[C@H](CC(C)C)NC(=O)OCc1ccccc1,-,-,0,0,-,0
Oc1cccc(/C=N/Nc2cc(N3CCCC3)nc(N3CCCC3)n2)c1,0,0,0,0,0,0
COc1cc(/C=N/NC(=S)NCCN2CCOCC2)ccc1O,25µM,0,0,?,0,0
Cc1ccc(S(=O)(=O)N[C@H]2COC(=O)C/C=C\[C@H](C)[C@@H](NS(=O)(=O)c3ccc(C)cc3)COC(=O)C/C=C\[C@@H]2C)cc1,-,-,0[17.5 µM],0[12.8 µM],-,0[17.4 µM]
Cc1ccc2oc(=O)c(/C=C(\O)C(C)(C)C)nc2c1,6.3µM,0,0,0,0,0
Cc1cc(=O)oc2c(CN(C)Cc3ccccc3)c(O)ccc12,0,?,?,?,?,?
Cc1cc(C)c2c(-n3cccc3)c(C(=O)NNS(=O)(=O)c3ccc(Cl)cc3)sc2n1,20µM,0,0,0,0,0
COC(=O)C(N)Cc1ccc(O)cc1 (centres undefined),0,0,0,0,0,0
COc1ccccc1N(O)C1CC(=O)N(c2ccc(Br)cc2)C1=O (centres undefined),8.9µM,0,0,0,0,0
COc1cccc2c(SCC(=O)N/N=C/c3ccc(O)c(O)c3)cc(C)nc12,3.14µM,0,0,0,0,0
Cc1c(Cl)cccc1NC(=O)CCOc1ccccc1,0,-,-,-,-,-
NC(=O)c1ccc(-n2nnnc2SCC(=O)c2ccc(O)c(O)c2)cc1,?,0,0,?,0,0
C=CCNC(=S)NNc1nc(N2CCCC2)nc(N2CCCC2)n1,?,-,-,0,-,-
SMILES,GAA glycogen,GLA inh pH 4.5,aGal spleen mod,N370S GC,GAA inhib,GAA spleen mod
COc1ccc2c(Cl)c(C(=O)NN)sc2c1,15.7µM,0,0,0,0,0
C=CCn1c2ccccc2c2nnc(SCC(N)=O)nc21,0,-,-,0,-,-
O=C(c1ccc2c(c1)N(Cc1ccccc1F)C(=O)c1ccccc1S2)N1CCOCC1,0,0,0,0,-,0
COc1cc(/C=N/N=C2/C(=O)Nc3ccccc32)ccc1O,0,0,0,0,?,0
CCOc1cc(CNc2ccc(N(C)C)cc2)cc(Br)c1OCC(=O)NC(C)(C)C,20µM,0,0,0,?,0
O=C(CCOc1ccccc1)N1CCN(c2ccc(O)cc2)CC1,6.3µM,0,0,0,-,0
COC(=O)C1CSc2[nH]c(=O)sc2C1c1ccc(O)c(OC)c1 (centres undefined),16µM,0,0,0,0,0
COc1cc(C2CC(=O)Oc3ccc(O)cc32)cc(OC)c1OC (centres undefined),-,0,0,0,-,0
